# Results filed as inconclusive are left out. A call without a number means that no potency is given here. Calls of active or inactive are those of the source. The call rests on the fitted dose curve; in most records, active means well fitted curve in the direction sought with a large enough effect; inconclusive means small, poorly fitted or top-dose-only effect, or another doubt; inactive means no such curve, though single readings can be large; an effect the other way counts as inactive or inconclusive.
# Experiments:
# [1] = qHTS for Inhibitors of Plasmodium falciparum (DD2) proliferation (AID 504314); further: potency means the concentration at half of the fitted maximal effect; conditions: P. falciparum Dd2 in erythrocytes, SYBR Green growth, 72 h; series mostly up to 1.12 µM
# How it was run: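 Infected RBCs, 0.3% parasitemia, 2.5% Hct; compound 72 h, 37C/5% CO2; lyse + SYBR Green I, RT overnight, dark; read ex485/em535; normalize to DMSO and artemisinin 0.29 uM.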
# [2] = qHTS for Inhibitors of Plasmodium falciparum (GB4) proliferation (AID 504315); further: nearly all actives have a fitted effect of over 50% in size; further: potency means the concentration at half of the fitted maximal effect; conditions: P. falciparum GB4 in erythrocytes, SYBR Green DNA, 72 h; series mostly up to 6.7 µM
# How it was run: (§1)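 Erythrocytes infected with P. falciparum line (0.3% parasitemia, 2.5% hematocrit final) incubated with compounds 72 h at 37 °C, 5% CO2; SYBR Green lysis buffer added, fluorescence read next day. Normalized to 0.29 uM artemisinin and DMSO.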
# [3] = qHTS for Inhibitors of Plasmodium falciparum (7G8) proliferation (AID 504316); further: nearly all actives have a fitted effect of over 65% in size; further: potency means the concentration at half of the fitted maximal effect; conditions: P. falciparum 7G8 in erythrocytes, SYBR Green DNA, 72 h; series mostly up to 6.7 µM
# How it was run: as §1
# [4] = qHTS for Inhibitors of Plasmodium falciparum (HB3) proliferation (AID 504318); further: nearly all actives have a fitted effect of over 60% in size; further: potency means the concentration at half of the fitted maximal effect; conditions: P. falciparum HB3 in erythrocytes, SYBR Green DNA, 72 h; series mostly up to 7.21 µM
# How it was run: as §1
# [5] = qHTS for Inhibitors of Plasmodium falciparum (CP250) proliferation (AID 504320); conditions: P. falciparum CP250 in erythrocytes, SYBR Green DNA, 72 h; series mostly up to 6.7 µM
# How it was run: as §1
SMILES,Potency [1],Potency [2],Potency [3],Potency [4],Potency [5]
CC[C@@H](C)CN1C(=O)N[C@@H](c2ccccc2)C(C(=O)OC)=C1C,inactive,inactive,inactive,inactive,–
COC(=O)C1=C(C(=O)OC)[C@@H]2N(C)c3ccc(OC)cc3[C@@]23C[C@@H](C(=O)OC)N(C(=O)c2ccc(Br)cc2)C3=N1,inactive,inactive,inactive,inactive,inactive
COC(=O)C1=C(C(=O)OC)[C@@H]2N(C)c3ccccc3[C@@]23C[C@@H](C(=O)OC)N(C(=O)COCc2ccccc2)C3=N1,inactive,inactive,inactive,inactive,inactive
COC(=O)C1=C(C(=O)OC)[C@@H]2N(C)c3ccccc3[C@@]23C[C@@H](CO)N=C3N1,inactive,inactive,inactive,inactive,inactive
CCN1C(=O)N[C@@H](CCc2ccccc2)C(C(=O)OC)=C1C,inactive,inactive,inactive,inactive,inactive
COC(=O)C1=C(C(=O)OC)[C@@H]2N(C)c3ccccc3[C@@]23C[C@@H](C(=O)OC)N(C(=O)C2CCC2)C3=N1,inactive,inactive,inactive,inactive,inactive
COCCN1C(=O)N[C@@H](c2cccc(C(F)(F)F)c2)C(C(=O)OC)=C1C,inactive,inactive,inactive,inactive,inactive
C=CCN1C=C2C(=O)C(C)(OC(=O)C3CCCC3)C(=O)C(c3ccccc3)=C2C=C1CCCC(=O)OC (configuration not stated),inactive,inactive,inactive,inactive,inactive
CC1(OC(=O)C2CCCC2)C(=O)C=C2C=C(c3ccsc3)N(CCCCO)C=C2C1=O (configuration not stated),inactive,inactive,inactive,inactive,inactive
COc1ccc(-c2nc3c(c4c2C[C@H](c2ccccc2)OC4)CN(S(=O)(=O)c2ccc4c(c2)OCCN4C)CC3)c(C)c1,inactive,inactive,inactive,inactive,inactive
CCCC[C@]12Cc3c(ccc4ccccc34)[C@H](O1)C1=C(O2)C(=O)c2ccccc2C1=O,1690 nM (active),1690 nM (active),1510 nM (active),1510 nM (active),–
COC(=O)CCC(=O)OC1(C)C(=O)C=C2C=C(C3CC3)N(C3CCCC3)C=C2C1=O (configuration not stated),inactive,inactive,inactive,inactive,inactive
C[C@H]1Cc2c(-c3ccccc3)nc3c(c2CO1)CN(C(=O)c1ccco1)CC3,inactive,inactive,inactive,inactive,inactive
COC/C=C/C1=CC2=CC(=O)C(C)(OC(=O)c3cnc4ccccc4n3)C(=O)C2=CN1CC(C)C (configuration not stated),inactive,inactive,inactive,inactive,inactive
COC/C=C/C1=CC2=CC(=O)C(C)(OC(=O)c3cnc4ccccc4n3)C(=O)C2=CN1CC1CC1 (configuration not stated),inactive,inactive,inactive,inactive,inactive
COC(=O)C1=C(C(=O)OC)[C@@H]2N(Cc3ccccc3)c3ccccc3[C@@]23C[C@@H](C(=O)OC)N(C(=O)NCCBr)C3=N1,inactive,inactive,inactive,inactive,inactive
COc1ccc(C2=CC3=C(Br)C(=O)C(C)(OC(=O)c4cnc5ccccc5n4)C(=O)C3=CO2)cc1 (configuration not stated),inactive,inactive,inactive,inactive,inactive
CC(CCN1CCCc2nc(C)c(C)cc21)=NO[C@H](C)c1cn([C@@H]2COC[C@@H]2O)nn1,inactive,inactive,inactive,inactive,–
COC(=O)CCCC1=CC2=C(c3ccccc3)C(=O)C(C)(OC(=O)C3CCCC3)C(=O)C2=CN1C(CO)CO (configuration not stated),inactive,inactive,inactive,inactive,inactive
CCCCc1nc2c(c3c1C[C@H](C)OC3)CN(C(=O)NCc1ccco1)CC2,inactive,inactive,inactive,inactive,inactive

SMILES,Potency [1],Potency [2],Potency [3],Potency [4],Potency [5]
CCCCc1nc2c(c3c1C[C@H](C)OC3)CN(C(=O)C1CC1)CC2,inactive,inactive,inactive,inactive,inactive
CCN1C(=O)N[C@@H](c2ccccc2)C(C(=O)OC)=C1C,inactive,inactive,inactive,inactive,inactive
COC[C@@H](O)[C@@H](OC)[C@H](OC)[C@H](Cc1c(OC)cc(OC)cc1OC)OC,inactive,inactive,inactive,inactive,inactive
COC/C=C/C1=CC2=CC(=O)C(C)(OC(=O)c3cnc4ccccc4n3)C(=O)C2=CN1Cc1ccccc1 (configuration not stated),inactive,inactive,inactive,inactive,inactive
COC(=O)CCCC1=CC2=CC(=O)C(C)(OC(=O)c3cccs3)C(=O)C2=CN1c1ccc(CO)cc1 (configuration not stated),inactive,inactive,inactive,inactive,inactive
COC(=O)CCC(=O)OC1(C)C(=O)C=C2C=C(C3CC3)N(CC(C)C)C=C2C1=O (configuration not stated),inactive,inactive,1510 nM (active),inactive,inactive
COC(=O)N[C@@H](c1cccc(C)c1)[C@]1(C(C)=O)CCCC1=O,inactive,inactive,inactive,inactive,inactive
COC(=O)N[C@H](C(C(=O)OC)=C(C)NCc1ccccc1)c1cccc(F)c1,inactive,inactive,inactive,inactive,inactive
CCCCC1=CC2=CC(=O)C(C)(OC(=O)CC)C(=O)C2=CN1Cc1ccc(OC)cc1 (configuration not stated),inactive,inactive,inactive,inactive,inactive
CCN1C(=O)N[C@@H](c2cccc(C(F)(F)F)c2)[C@@H](C(=O)OC)[C@H]1C,inactive,inactive,inactive,inactive,inactive
CCOC(=O)CN1C(=O)NC(c2cccc(C(F)(F)F)c2)C(C(C)=O)=C1C (configuration not stated),inactive,inactive,inactive,inactive,inactive
COC(=O)CCC(=O)OC1(C)C(=O)C2=CN(CCc3ccccn3)C(c3ccc(OC)cc3)=CC2=C(Br)C1=O (configuration not stated),inactive,inactive,inactive,inactive,inactive
COCCN1C=C2C(=O)C(C)(OC(=O)CCC(=O)OC)C(=O)C(Br)=C2C=C1c1ccc(OC)cc1 (configuration not stated),inactive,inactive,inactive,inactive,inactive
CCOC(=O)CCCNC(=O)N1CCc2nc(-c3ccccc3)c3c(c2C1)CO[C@@H](C)C3,inactive,inactive,inactive,inactive,inactive
CCCCC1=CC2=CC(=O)C(C)(OC(=O)CC)C(=O)C2=CN1C1CCCCC1 (configuration not stated),inactive,inactive,inactive,inactive,inactive
COC(=O)CCCC1=CC2=C(c3ccccc3)C(=O)C(C)(OC(=O)C3CCCC3)C(=O)C2=CN1CC1CC1 (configuration not stated),inactive,inactive,inactive,inactive,inactive
COC(=O)CCC(=O)OC1(C)C(=O)C2=CN(CC3CC3)C(c3ccc(OC)cc3)=CC2=C(Br)C1=O (configuration not stated),inactive,inactive,inactive,inactive,inactive
COC(=O)C1=C(C)N(Cc2ccccc2)C(=S)NC1c1cccc(F)c1 (configuration not stated),inactive,inactive,inactive,inactive,inactive
COC(=O)CCCC1=CC2=CC(=O)C(C)(OC(=O)c3cccs3)C(=O)C2=CN1CCCCO (configuration not stated),inactive,inactive,inactive,inactive,inactive
COC(=O)[C@@H]1[C@H](CCc2ccccc2)NC(=O)N(Cc2ccccc2)[C@@H]1C,inactive,inactive,inactive,inactive,inactive

# Reference: PubChem BioAssay (NCATS)
